Results reported in the supplement of paper PMC10338343.
± gives the standard deviation.

What follows are sequences tested on MILI (PIWIL2) piRISC loaded with L1MC piRNA (26 nt) (assay: pre-steady-state target cleavage rate (min^-1); guide: L1MC piRNA 5'p-UAACUAAAUACUAUGCAAGCUGUAGG; MIWI and MILI are mouse PIWI proteins and EfPiwi is from a freshwater sponge; tags in brackets are library labels; higher = faster piRNA-guided slicing of the target). Settings: auxiliary factor: 500 nM mouse GTSF1.
Method in brief: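 A transcribed, DNA-blocked target RNA library […] was incubated at 33 °C for 0–8 or 0–960 min with 1 nM active affinity-purified piRISC carrying one synthetic guide, in HEPES–potassium acetate buffer with or without 500 nM GTSF1 partner protein. Uncleaved targets were then sequenced and normalised to depth and to weakly complementary targets. Data from three trials were pooled, with k3 capped at 0.0001 min^-1, and a burst-and-steady-state fit yielded the pre-steady-state cleavage rate.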
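Also: 1 nM active piRISC with 0.1 nM target library at 33 °C single turnover.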

Sequence | pre-steady-state target cleavage rate
UCCUCCUACAGCUUGCAUAGUAUUUAGUUUA | 0.333 ± 0.019
UCCUGGUACACCUUGCAUAGUAUUUAGUAA | 0.182 ± 0.043
UCCUGCUACAGCAUGCAUUGUAUUUAGUUA | 0.213 ± 0.02
UCCUGGAUGUCCUUGCAUAUUAUUUAGUUA | 0.038 ± 0.011
UCCUGGAACAGCUUGCAUAGUAUGUAGUUA | 0.206 ± 0.034
UCCUGGAACAGCUUGCAUACUAUUUAGUUA | 0.0842 ± 0.014
UCCUGGAUGAGCAUUGCAUAGUAUUUAGUUA | 0.212 ± 0.022
UCCUCCUACAGCUUGCAUAGUAUUUAAUUA | 0.11 ± 0.019
UCCUGGAUCUGGUUGCAUAGUAUUUAGUUA | 0.158 ± 0.014
UCCUCCUACAGCUUGCAAAGUAUUUACUUA | 0.0765 ± 0.013
UCCUGGUACACUUGCAUAGUAUUUAGUUA | 0.188 ± 0.024
UCCUCCUACACCUUGCAUAGUAUUUAGUAA | 0.226 ± 0.037
UCCUCCUACAGCUAGCAUAGUAUAUAGUUA | 0.192 ± 0.03
UCCUGGUACAGCCUUGCAUAGUAUUUAGUUA | 0.198 ± 0.02
UCCUGCUACACCUUGCAUAGUAUUUAGUUA | 0.214 ± 0.018
UCCUGGAUGAGCUUGCAUAGUAUUUAGGUUA | 0.195 ± 0.028
UCCUCCUACAGCUUGCAUAGUAUCUUAGUUA | 0.285 ± 0.022
UCCUGGAACAGCUUGCAUAGUAUUAUGUUA | 0.105 ± 0.026
UCCUCCUACACUUGCAUAGUAUUUAGUUA | 0.248 ± 0.016
UCCUGCUUCAGCUUGCAUAGUAUUUAGAUA | 0.165 ± 0.025

Sequence | pre-steady-state target cleavage rate
UCCUCCUACUCCUUGCAUAGUAUUUAGUAA | 0.147 ± 0.017
UCCUGCAACAGCUUGCAUUGUAUUUAGUUA | 0.262 ± 0.018
UCCUGGAUGUGUUUGCAUAGUAUUUAGUUA | 0.16 ± 0.019
UCCUCCUACAGCUUGCAUGGUAUUUAGUUA | 0.413 ± 0.019
UCCUCCUUCAGCUUGCAUAGUAAUUAGUUA | 0.211 ± 0.021
UCCUGGAACAGCCUUGCAUAGUAUUUAGUUA | 0.225 ± 0.019
UCCUGGUAGAGCUUGCAUAGUAAUUAGUUA | 0.177 ± 0.021
UCCUGGUAUCAGCUUGCAUAGUAUUUAGUUA | 0.252 ± 0.026
UCCUCCUACAGGUUGCAUAGUAUAUAGUUA | 0.219 ± 0.022
UCCUGCUACAGGAAGCAUAGUAUUUAGUAA | 0.254 ± 0.024
UCCUGGAACACCUUGCAUUGUAUUUAGUUA | 0.14 ± 0.018
UCCUCCAACAGGUUGCAUAGUAUUUAGUUA | 0.28 ± 0.011
UCCUGCUACAGCUUGCAUAGUGAUUUAGUUA | 0.0204 ± 0.0094
UCCUGGAUGUGGCUUGCAUAGUAUUUAGUUA | 0.163 ± 0.017
UCCUGGAACUGCUUGCUUAGUAUUUAGUUA | 0.206 ± 0.019
UCCUGGUACAGCUUGCAUAAUAUUUAGUUA | 0.338 ± 0.068
UCCUGCUACAGCUUGCUUUGUAUUUAGUUA | 0.183 ± 0.015
UCCUCCUACGGCUUGCAUAGUAUUUAGUUA | 0.298 ± 0.018
UCCUCCUACACCUUGCAUAGUAUAUAGUUA | 0.199 ± 0.028
